Measured values taken from PubChem BioAssay (EPA / NIEHS).
Activity calls are given as the source filed them. How the source made its calls: active means hit-call score of the fitted dose curve at least 0.9, where 1 is the maximum; inactive means score below 0.9.

target: Nuclear respiratory factor 1 (Homo sapiens) (UniProt Q16656); test: ATG_NRF1_CIS: Attagene CIS-FACTORIAL HepG2 Assay for human Nuclear Respiratory Factor 1 (NRF1) Orphan Gene (AID 2282987); conditions: HepG2 NRF1 cis-element reporter, Attagene multiplex; actives raise or lower the signal
Sequence (Q16656 whole entry, looked up): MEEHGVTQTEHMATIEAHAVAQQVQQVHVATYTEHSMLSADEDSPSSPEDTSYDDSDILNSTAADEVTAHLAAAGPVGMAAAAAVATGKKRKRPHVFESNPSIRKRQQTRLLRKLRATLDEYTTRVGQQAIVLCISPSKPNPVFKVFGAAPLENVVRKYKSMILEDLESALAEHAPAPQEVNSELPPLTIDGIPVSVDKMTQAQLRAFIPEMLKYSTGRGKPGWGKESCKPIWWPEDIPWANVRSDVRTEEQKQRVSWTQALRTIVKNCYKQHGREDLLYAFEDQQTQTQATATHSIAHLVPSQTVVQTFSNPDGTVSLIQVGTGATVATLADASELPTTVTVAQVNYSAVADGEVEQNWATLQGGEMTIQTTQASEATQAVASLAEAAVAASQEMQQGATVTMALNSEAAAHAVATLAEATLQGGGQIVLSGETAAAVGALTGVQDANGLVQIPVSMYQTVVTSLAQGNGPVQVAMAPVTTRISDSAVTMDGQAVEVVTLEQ
How it was run: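 Endogenous factor activity was captured via cis-element-driven reporter transcripts in HepG2 cells. Following 24 h chemical treatment, transcripts were quantified by RT-PCR and capillary electrophoresis.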

outcome, inactive:
CN(C)c1ccncc1, CC1(C)CCC[C@]2(C)[C@H]3CCO[C@]3(C)CC[C@@H]12, CCC1CCCCC1, OCc1ccc(Cl)cc1Cl, Cc1occc(=O)c1OC(=O)C(C)C, Oc1ccc2cc(SSc3ccc4cc(O)ccc4c3)ccc2c1, CCOC(=O)COC(=O)c1cc(Oc2ccc(C(F)(F)F)cc2Cl)ccc1[N+](=O)[O-], CCOc1ccccc1O, CCOc1ccc(NC(=O)CC(C)=O)cc1, COCCOC(=O)c1ccccc1C(=O)OCCOC, OCCOCCN1CCN(C2=Nc3ccccc3Sc3ccccc32)CC1, CC(C)c1ccccc1O, CCCCCCCCCCCC(=O)OCC(O)CO (stereo not drawn), C=C(C)C1CC=C(C)C(=O)C1 (stereo not drawn), CCCCCCOCCOCCO, CCCCCCOC(=O)C(C)C, O=C1NC2NC(=O)NC2N1 (stereo not drawn), C=CC(=O)OCCC#N, CC(=O)c1ccccn1, CCCC(O)C(O)CO (stereo not drawn), CC(C)CC(C)CC(O)CC(C)C (stereo not drawn), COc1ccccc1[N+](=O)[O-], CCOc1ccc(N=Nc2ccc(C=Cc3ccc(N=Nc4ccc(OCC)cc4)cc3S(=O)(=O)O)c(S(=O)(=O)O)c2)cc1, COC(CC(C)CCCC(C)(C)O)OC (stereo not drawn), CC(C)NCC(O)COc1ccc(CC(N)=O)cc1 (stereo not drawn), CC(C)(CO)[C@@H](O)C(=O)NCCC(=O)O, COc1ccc(COC(C)=O)cc1, CCc1ccc(O)c(OC)c1, O=C1OC(=O)c2c(Br)c(Br)c(Br)c(Br)c21, C[C@@H]1CCN(C(=O)[C@H](CCCN=C(N)N)NS(=O)(=O)c2cccc3c2NC[C@H](C)C3)[C@@H](C(=O)O)C1, COC(=O)c1ccc(C)cc1C1=NC(C)(C(C)C)C(=O)N1 (stereo not drawn) (tested in a mixture with another compound), COS(=O)(=O)O, COc1cccc(OC)c1O, CCCC(=O)C(CC)Sc1ccoc1C (stereo not drawn), COC(=O)Nc1ccc(Cl)c(Cl)c1, Cc1ncc([N+](=O)[O-])n1CCO, O=CCc1ccccc1, CCCCSCCCC
